# Screening results from PubChem BioAssay.
# KCNQ2 pot: potentiators of rat KCNQ2 potassium channel | Potassium voltage-gated channel subfamily KQT member 2 (Rattus norvegicus), O88943 | CHO-K1 KCNQ2, FluxOR thallium flux fluorescence; stronger effect = higher value | B-score at 10 µM | actives 0.54% (n = 310,000);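 active = fluorescence ratio B-score at least 3 SD of library B-scores, with initial fluorescence B-score within 3 of them, cut at about 5.3 in these data; same plate scores as AID 2156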;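 note: B-score of peak minus minimum over baseline fluorescence ratio after K+ and Tl+ stimulus; positive B-score means potentiation of KCNQ2 with more thallium influx and brighter signal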
# Target sequence (O88943 whole entry, looked up): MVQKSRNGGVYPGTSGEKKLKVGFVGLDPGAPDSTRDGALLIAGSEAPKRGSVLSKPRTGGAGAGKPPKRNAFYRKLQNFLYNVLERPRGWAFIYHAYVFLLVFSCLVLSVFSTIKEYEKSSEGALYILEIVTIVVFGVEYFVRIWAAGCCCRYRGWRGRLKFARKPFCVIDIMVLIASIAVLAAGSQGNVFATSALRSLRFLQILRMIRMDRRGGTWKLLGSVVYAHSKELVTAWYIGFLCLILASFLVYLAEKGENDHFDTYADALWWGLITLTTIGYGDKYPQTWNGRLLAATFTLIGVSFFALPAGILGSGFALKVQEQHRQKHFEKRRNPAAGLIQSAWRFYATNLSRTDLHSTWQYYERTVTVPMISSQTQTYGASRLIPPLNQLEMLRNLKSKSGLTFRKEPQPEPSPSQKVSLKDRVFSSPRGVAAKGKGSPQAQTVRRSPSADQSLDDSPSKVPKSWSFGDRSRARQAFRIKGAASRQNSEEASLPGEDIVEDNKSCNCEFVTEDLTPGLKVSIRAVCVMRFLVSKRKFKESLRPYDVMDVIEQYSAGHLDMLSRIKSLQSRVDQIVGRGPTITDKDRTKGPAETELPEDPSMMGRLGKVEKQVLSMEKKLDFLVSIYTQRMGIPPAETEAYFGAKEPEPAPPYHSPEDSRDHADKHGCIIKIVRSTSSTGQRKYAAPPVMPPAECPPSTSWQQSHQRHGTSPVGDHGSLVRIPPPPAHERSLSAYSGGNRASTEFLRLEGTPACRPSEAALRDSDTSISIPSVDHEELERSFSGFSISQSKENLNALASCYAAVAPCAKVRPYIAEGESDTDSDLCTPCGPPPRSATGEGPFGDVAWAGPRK
# KCNQ2 inh: rat KCNQ2 potassium channel inhibitors, primary screen, cell-based, CHO-K1, FluxOR thallium flux, B-score; Potassium voltage-gated channel subfamily KQT member 2 (Rattus norvegicus), O88943; 20 min; stronger effect = lower value; B-score at 10 µM; actives 1.1% (n = 310,000); AID 2156, 2009;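 active = fluorescence ratio B-score at most minus 3 library SDs, with starting brightness B-score within 2 library SDs, cut at about -5.5 in these data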
# KCNQ2 block conf: rat KCNQ2 potassium channel inhibitors, confirmation, cell-based, thallium flux | shares compounds with KCNQ2 inh | KCNQ2-expressing cells, inhibition; stronger effect = lower value | activity change, negative = inhibition, % at 10 µM | actives 57% (n = 1,000) | AID 493025, 2011;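 note: 0% = vehicle wells and values are ratio percent relative to vehicle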
# KCNQ1 spec: human KCNQ1 channel inhibition, counter-screen for KCNQ2 inhibitor project, cell-based, FluxOR thallium flux. shares compounds with KCNQ2 inh. KCNQ1-expressing cells, FluxOR thallium flux fluorescence; stronger effect = lower value. actives 15% (n = 1,000). activity change, negative = inhibition, % at 10 µM;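 active = activity change at least 3 SD of negative controls below their mean in both duplicate wells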;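 note: CHO cells stably transfected with KCNQ1 and depolarized by potassium stimulus; peak minus minimum fluorescence over baseline after thallium addition; 0% = vehicle negative control and -100% = blank without thallium stimulus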
# CHO parental ctr: thallium flux change in parental CHO cells, counter-screen for KCNQ2 inhibitor project; AID 493029, 2011; activity change, % at 10 µM; actives 14% (n = 1,000); shares compounds with KCNQ2 inh; stronger effect = lower value;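 note: 0% = vehicle negative controls with stimulus buffer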
# KCNQ2 patch conf: rat KCNQ2 channel inhibitors, confirmation, cell-based, automated patch clamp, single concentration; shares compounds with KCNQ2 inh; KCNQ2-expressing cells, automated patch clamp current; calls only at 10 µM; actives 49% (n = 550); AID 588531, 2011
# Starred values were filed as active, the others as inactive; i = inactive; . = no result given; + = active, no number. Only some compounds are listed: those with a hit (about 1.6% of all), similar ones and a draw of the others. Unless noted, the rule behind the calls is not given here.
SMILES,KCNQ2 pot,KCNQ2 inh,KCNQ2 block conf,KCNQ1 spec,CHO parental ctr,others
Cc1nc(N2CCOCC2)c2cc(-c3ccccc3)sc2n1,.,i,.,.,.,
O=C(CCn1cccn1)Nc1ccc(-c2ccno2)cc1,1.4,i,.,.,.,
O=C(O)Cc1sc(Nc2cccc3ccccc23)nc1-c1ccc(Cl)cc1,-8.2,-8.2*,i,i,i,
CCN(CC(=O)Nc1c(F)cccc1F)C(=O)/C=C/c1ccc2c(c1)OCO2,.,i,.,.,.,
O=C(COC(=O)c1ccccc1C(=O)c1ccc(Cl)cc1)NC(c1ccccc1)c1ccccc1,-8.7,-8.7*,i,i,i,
Cc1ccccc1NC(=O)c1ccc(C)c(S(=O)(=O)Nc2cccnc2)c1,.,i,.,.,.,
Cc1ccc(F)cc1NC(=O)COC(=O)COc1ccc(C#N)cc1,0.97,i,.,.,.,
COc1cc(O)c(C(CC(=O)N2CCCC(C)C2)c2cc(OC)c(OC)c(OC)c2)c(OC)c1 (configuration not stated),1.3,i,.,.,.,
Cc1c(C)n(C(=O)CN2CCN(c3ccccc3)CC2)c2ccccc12,-7.8,-7.8*,i,i,i,
CN(C)S(=O)(=O)c1cc(NC(=O)CSc2nn(-c3ccc(Cl)cc3)c(=S)s2)ccc1Cl,.,i,.,.,.,
CCOC(=O)c1c(NC(=S)Nc2ccccc2)sc2c1CC(C)(C)SC2,.,i,.,.,.,
CC(C)(C)c1nc(SCC(=O)NCc2ccco2)c2ccccc2n1,0.34,i,.,.,.,
Cc1ccc(NS(=O)(=O)c2c(C)[nH]c(C)c2C(=O)N2CCCCC2)cc1F,.,i,.,.,.,
CC(=O)N1CCN(Cc2nc(-c3cccc(Cl)c3)no2)CC1,.,i,.,.,.,
CC(C)(C)c1cccc(OCCCSc2ncccn2)c1,-9.2,-9.2*,i,i,i,
Cc1c(CCOC(=O)CC23CC4CC(CC(C)(C4)C2)C3)sc[n+]1CC(=O)c1ccccc1,-7.8,-7.8*,i,i,i,
COC(=O)c1c(NC(=O)CN2CCCc3ccccc32)sc(C)c1C,-7.7,-7.7*,-38%*,-33%*,-33%*,KCNQ2 patch conf=i
Cc1cccc(-c2nc(CN3CCCC(C(=O)NC4CCCCCC4)C3)c(C)o2)c1 (configuration not stated),-9.7,-9.7*,-28%*,i,i,KCNQ2 patch conf=+
COCCNC(=O)C(c1ccc(C)o1)N(C(=O)C(=O)NC1CCCCC1)c1ccc(F)cc1 (configuration not stated),.,i,.,.,.,
O=C(Nc1ccnn1C1CCN(CC(O)CO)CC1)C1CCCC1 (configuration not stated),.,i,.,.,.,
Cc1nc(C)n(CC(=O)N2CCCC(C(=O)c3ccc(C(F)(F)F)cc3)C2)n1 (configuration not stated),0.9,i,.,.,.,
CCc1cc2c(nc1CC)CCN(CC/C(C)=N/O[C@@H](C)c1cc(-c3c(C)cc(C)cc3C)no1)C2,-10,-10*,i,i,i,
CCOC(=O)N1CCN(S(=O)(=O)c2cccc3ccc(C)nc23)CC1,.,i,.,.,.,
Cc1cccc(NCc2nc3ccccc3n2Cc2ccccc2)c1,-8.4,-8.4*,i,i,i,
Cc1cccc(C)c1OCc1cc(C(=O)N2CCC(C3CCCCC3)C2)no1 (configuration not stated),.,i,.,.,.,
SMILES,KCNQ2 pot,KCNQ2 inh,KCNQ2 block conf,KCNQ1 spec,CHO parental ctr,others
COC(=O)C1(CCSC)NC(c2ccc(O)cc2)C2C(=O)N(c3ccc(F)cc3)C(=O)C21 (configuration not stated),0.29,i,.,.,.,
O=C(CC1C(=O)NCCN1Cc1ccccc1C(F)(F)F)NCCn1cccn1 (configuration not stated),0.43,i,.,.,.,
Cc1ccccc1-c1nc(CS(=O)(=O)CC(=O)N2CCOCC2)c(C)o1,.,i,.,.,.,
COC(=O)c1c(NS(C)(=O)=O)sc2c1CCCC2,0.04,i,.,.,.,
OCC[C@@H]1C[C@H](O)[C@@H](O)[C@@]2(CCCO2)O1,0.68,i,.,.,.,
Cc1ccccc1OCc1nc2ccccc2c(=O)n1/N=C/c1ccco1,-8.9,-8.9*,-33%*,i,i,KCNQ2 patch conf=+
Cn1c(CCc2nc3ccccc3[nH]2)nnc1SCC#N,.,i,.,.,.,
COc1cc(C(=O)Nc2c(C)cc(C)cc2C)c(Br)c(OC)c1OC,-8.8,-8.8*,i,i,i,
COc1cc(NC(=O)C(Cc2ccccc2)n2cccc2)cc(OC)c1 (configuration not stated),.,i,.,.,.,
O=[N+]([O-])c1ccc(Sc2cccc[n+]2[O-])c2nonc12,-15,-15*,-64%*,-57%*,-60%*,KCNQ2 patch conf=i
O=C(CSc1nnc(Cc2cccs2)n1Cc1ccco1)Nc1ccc(Cl)cc1Cl,-6.9,-6.9*,i,i,i,
CCOc1ccc(S(=O)(=O)N2CCOCC2)cc1NC(=O)Cc1c(F)cccc1Cl,0.92,i,.,.,.,
CCOC(=O)CSc1nnc(CNc2ccc(Cl)cc2)n1-c1ccccc1,-8.9,-8.9*,i,i,i,
COc1ccc2nc(SCc3ccccc3C)nc(C)c2c1,.,i,.,.,.,
C=C1SC(Nc2c(C)cc(C)cc2C)=NC12CCCCC2,-7.6,-7.6*,-28%*,i,i,KCNQ2 patch conf=i
CC1CCN(C(=O)/C(=C/c2ccccc2Cl)c2ccccc2)CC1,-7.5,-7.5*,-32%*,i,i,KCNQ2 patch conf=i
COc1ccc(-c2c(=O)n(OCc3ccccc3[N+](=O)[O-])c3ccccc3[n+]2[O-])c(OC)c1,.,i,.,.,.,
C=C(C)CN1CCN(S(=O)(=O)c2ccc(C)c(N(C)S(=O)(=O)c3ccc(C)cc3)c2C)CC1,-8.5,-8.5*,-32%*,-32%*,-25%*,KCNQ2 patch conf=i
CCCOc1ccc(-c2nc(N3CCN(CC)CC3)c3ccccc3n2)cc1,.,i,.,.,.,
COc1ccc(CNCc2ccncc2)c(OC)c1,1.5,i,.,.,.,
CN1CCN(c2c(/C=N/O)c3ccccc3n2C)CC1,1.7,i,.,.,.,
C=CCn1c(=O)c(C(=O)NC(C)c2ccccc2)c(O)c2ccccc21 (configuration not stated),-8.2,-8.2*,-30%*,i,i,KCNQ2 patch conf=i
Cc1scc(-c2n[nH]c(=S)n2C(C)c2ccccc2)c1C (configuration not stated),.,i,.,.,.,
Brc1cccc(C=Nc2cccc3ncccc23)c1,0.34,i,.,.,.,
CN(C)S(=O)(=O)c1ccc(C(=O)OCC2CC2(Cl)Cl)cc1 (configuration not stated),0.07,i,.,.,.,
